Most compounds without a hit are left out; they make up all but 12% or so of the library.
JMJD2A Tudor = inhibitors of human JMJD2A Tudor domain | AlphaScreen JMJD2A-Tudor / H3K4me3 peptide binding | 4.4% of 390,000 active | AID 504339 | Potency, µM (top dose mostly 114 µM), for inactives: at the top dose activity change, negative = inhibition, actives largely listed as inhibitors; note: % is set by controls: 0 for no effect and ±100 for the full control effect; nearly all actives have a fitted effect of over 50% in size
Sfp inh = inhibitors of Bacillus subtilis Sfp phosphopantetheinyl transferase; Potency, µM, for the others: largest response in the series, negative = inhibition, actives largely listed as inhibitors; Biochemical Sfp PPTase activity, qHTS; Q9F4F7; 3.5% of 310,000 active;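 note: the enzyme is Sfp with the accession as filed and its product quenches rhodamine fluorescence; 0% = enzyme reaction without inhibitor and -100% = no enzyme wells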
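After 15 min at room temperature with compound, 15 nM Sfp received 5 uM rhodamine-CoA plus 12.5 uM BHQ-2-ybbR (50 mM Hepes pH 7.6, 10 mM MgCl2). Rate came from the fluorescence difference over 30 min, ex 525/em 598 nm.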
HP1b chromo inh = inhibitors of HP1-beta chromodomain binding to methylated histone tails | P83916 | AlphaScreen HP1-beta / biotin-H3K9me3 peptide binding | Potency, µM (highest dose often 114 µM), for inactives: at the top dose activity change, negative = inhibition, most hits filed as inhibitors | 0.56% of 390,000 active; note: nearly all actives have a fitted effect of over 70% in size
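Compound inhibition of the preformed complex between 50 nM HP1-beta and 50 nM biotinylated H3K9me3 peptide was read by AlphaScreen. Buffer was PBS pH 7.4 with 0.01% Tween-20. Incubations ran 30 min at room temperature, with 10 ug/mL donor/acceptor beads.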
BAZ2B block = BAZ2B (human) inhibition; Q9UIF8; AlphaScreen BAZ2B-H3K14Ac peptide displacement; Potency, µM (doses to about 114 µM), without a hit: at the highest dose activity change, negative = inhibition, most hits filed as inhibitors; 4.4% of 360,000 active; AID 504333; note: % is set by controls: 0 for no effect and ±100 for the full control effect; nearly all actives have a fitted effect of over 60% in size
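Inhibition is scored as reduced AlphaScreen emission. The BAZ2B/b-H3(5-23)K14Ac complex (50 nM each) in PBS pH 7.4, 0.01% Tween-20 meets compound (up to 110 uM) for 30 min at RT before bead addition.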
L3MBTL1 block = inhibitors of human L3MBTL1. Potency, µM (highest dose often 57.1 µM), for the others: top-dose activity, negative = inhibition, hits mostly inhibitors. 0.66% of 230,000 active. Q9Y468. AlphaScreen L3MBTL1–H3K9me1 peptide binding; note: % is set by controls: 0 for no effect and ±100 for the full control effect; nearly all actives have a fitted effect of over 60% in size
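First, the protein-peptide complex forms for 30 min at room temperature (L3MBTL1 50 nM, biotinylated H3K9me1 peptide 75 nM). Next, compounds are pin-transferred and incubated 30 min. Finally, AlphaScreen beads are added and read after 30 min.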
G9a inh = blocks human histone lysine methyltransferase G9a; Potency, µM (highest dose often 102 µM), for inactives: at the highest dose activity, negative = inhibition, most hits filed as inhibitors; G9a H3K9 monomethylation, AlphaScreen, 2 h; 8.8% of 350,000 active; note: % is set by controls: 0 for no effect and ±100 for the full control effect; nearly all actives have a fitted effect of over 75% in size
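Using a bead-based AlphaScreen, monomethylated H3K9 product from 2 h room-temperature reactions (G9a 20 nM, peptide 500 nM, SAM 20 uM) was detected with 0.5 ug/mL rabbit anti-H3K9me1 antibody.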
* marks the source's active call; other numbers are inactive results; ? = inconclusive; / = not tested or not shown; [ ] = dose if it differs, or a comment. Calls come from the whole dose curve; as a rule, active = well fitted curve in the direction sought with a large enough effect; inconclusive = small, poorly fitted or top-dose-only effect, or another doubt; inactive = no such curve, though single readings can be large; an effect the other way counts as inactive or inconclusive. Potency is the fitted concentration of half-maximal effect.

SMILES | JMJD2A Tudor | Sfp inh | HP1b chromo inh | BAZ2B block | L3MBTL1 block | G9a inh
COc1ccccc1CN1CCN(C2CCN(C(=O)Nc3ccccc3)CC2)C(=O)C1=O | 9.9% | / | 45.1% | 0.0% | / | -2.8%[12.7 µM]
Cc1cc2c(s1)c1cnn(Cc3ccccc3)c(=O)c1n2C | 2.7% | / | / | / | / | /
COc1ccccc1N1CCN(Cc2nc3ccsc3c(=O)[nH]2)CC1 | 3.55µM* | 0.0% | 9.1% | -7.1% | 1.9% | -28.5%[59 µM]
Cc1ccc(NC(=O)CN2C(=O)COc3ccc(S(=O)(=O)N4CCCCCC4)cc32)c(C)c1 | -2.9% | / | 38.7% | -14.8% | / | -26.3%[59 µM]
C=C1CCC[C@]2(C)C[C@H]3OC(=O)C(CNCC(OC)OC)[C@H]3CC12 (stereo not given in full) | -21.7% | 8.4% | -10.7% | -16.0% | / | 79.4µM*
CC1=NN(c2ccc(Br)cc2)C(=O)/C1=C/c1cccs1 | ? | -3.7% | -52.9% | 4.47µM* | ? | 7.08µM*
CCOc1ccc(NS(=O)(=O)c2ccc(C(=O)N(C)Cc3cccc(OC)c3OC)cc2)cc1 | 89.1µM* | 5.2% | -5.9% | -27.0% | / | 18.4%
O=[N+]([O-])c1cc(CSC2=NCCN2)ccc1O | -11.0%[11.4 µM] | -19.4% | 1.8% | ? | / | 25.1µM*
O=C(NC(=S)Nc1ccccc1)c1ccc(Br)o1 | -9.7% | 2.6% | -4.4% | -30.0% | 0.0%[11.4 µM] | ?
COc1cc(/C=C2/C(=O)N(c3ccc(Br)cc3)N=C2C)cc(OC)c1OC | 35.5µM* | ? | -35.1% | 39.8µM* | / | 50.1µM*
Nc1c(O)cccc1C(=O)O | 56.2µM* | / | -15.1% | / | / | /
O=C(c1ccco1)n1nc(-c2ccccc2)nc1NCc1ccc(F)cc1 | 1.7% | / | 41.1% | 6.3% | / | 12.4%[59 µM]
CCC1CCCCN1S(=O)(=O)c1ccc(C(=O)N(CCCN(C)C)c2nc3cc4c(cc3s2)OCO4)cc1 (stereo not given) | ? | -12.3% | -11.3% | ? | / | 56.2µM*
COC(=O)c1c(SCC(=O)Nc2ccccc2OC)[nH]c2ccccc2c1=O | -15.3% | / | 13.9% | -17.4% | / | -23.7%[59 µM]
Nc1[nH]nc2ncc3cc4ccccc4nc3c12 | -20.6% | 35.5µM* | 26.3% | ? | -6.2% | 35.5µM*
CCOCc1[nH]c(=S)[nH]c(=O)c1Cc1ccc(OCC)cc1 | -6.8%[11.4 µM] | ? | 3.1% | -0.5% | 32.9% | /
CC(C)C(=O)N1c2nc(-c3ccco3)nn2C2(CCCCC2)[C@@H]2CCCC[C@@H]21 | -13.6% | / | 40.7% | ? | / | ?
Cn1nc(C(=O)Nc2ccc(F)c(Cl)c2)c2c1-c1ccccc1S(=O)(=O)C2 | -16.4% | / | 27.1% | -17.4% | / | -29.8%[59 µM]
COc1ccc(C(=O)N(O)c2ccccc2)cc1 | / | -8.0% | / | / | / | /
CCOC(=O)N1CCN(S(=O)(=O)c2ccc(C(=O)N(CCCN(C)C)c3nc4ccc(CC)cc4s3)cc2)CC1 | ? | -22.6% | 7.8% | -35.6% | / | ?
N#C/C(=C\c1ccc(O)cc1)C(=O)NCc1ccccc1 | -18.5% | 5.7% | 16.3% | -12.4% | / | 1.5%
Cc1cccc(CN2CC34C=CC(CC3S2(=O)=O)O4)c1 (stereo not given) | -15.9% | 16.8% | 8.5% | / | / | /
C#CCOCCOCCOCCNc1nc(N2CCOCC2)nc(N2CCN(C(=O)[C@H](CCC(=O)O)n3cc(C(N)[C@H](C)CC)nn3)CC2)n1 (stereo not given in full) | 39.8µM* | -2.7% | 56.9% | -29.9% | 1.9% | 7.7%[12.7 µM]
CCC1(c2ccccc2)NC(=O)N(CC(=O)Nc2ccccc2C(=O)NC2CC2)C1=O (stereo not given) | -10.8% | / | 37.1% | 4.5% | 0.0% | 50.1µM*
c1ccc(-c2csc(N3CCOCC3)n2)cc1 | -32.4% | -9.1% | -5.2% | -36.5% | / | 28.7%[12.7 µM]
SMILES | JMJD2A Tudor | Sfp inh | HP1b chromo inh | BAZ2B block | L3MBTL1 block | G9a inh
CNCC[C@H](Oc1ccccc1OC)c1ccccc1 | / | 8.2% | / | / | / | 8.1%[21.5 µM]
Cc1cc[n+](-c2[nH]c(=O)sc2/C=N/NC([S-])=Nc2ccccc2)cc1 | ? | -20.8% | ? | ? | ? | 28.2µM*
COc1ccc(Nc2nc(CN3CCOCC3)nc3sc4c(c23)CCC(C)C4)cc1OC (stereo not given) | / | 9.1% | / | -7.4% | 5.6% | -1.8%
COc1cc(/C=C(\C#N)C(=O)NCCc2ccccc2)cc(OC)c1O | -15.5% | -2.3% | 3.6% | -8.1% | / | 31.6µM*
CC(Sc1cn(CCNC(=O)c2ccccc2F)c2ccccc12)c1ccccc1 (stereo not given) | -9.0% | / | 25.8% | -13.7% | / | 24.0%[59 µM]
COc1ccc(N2C(S)=C(C#N)C(=O)NC23CCCCC3)cc1 | -13.9% | 17.8µM* | 29.6% | ? | 4.6% | 35.5µM*
O=C(N/N=C/C=C/c1ccco1)c1ccncc1 | 79.4µM* | 56.2µM* | ? | 8.2% | 20.1% | /
CC(C)(O)[C@H](O)COc1c2occc2cc2ccc(=O)oc12 | -22.2% | 6.4% | -0.8% | -5.5% | 5.3% | 1.41µM*
COc1c(Cl)cc(Cl)cc1CNCCNCCO | ? | 17.4% | 37.4% | -11.5% | -2.9% | /
S=c1[nH]nc(-c2cc(-c3ccccc3)n[nH]2)n1/N=C/c1cccc(Cl)c1 | 39.8µM* | ? | ? | 50.1µM* | -24.5% | 10µM*
CCOc1ccc(CNC(=S)N/N=C\c2ccc([N+](=O)[O-])cc2)cc1 | -13.5% | 56.2µM* | 32.2% | -2.3% | 4.9% | ?
COc1ccc(Cn2c(C(=O)O)c(CNCCc3cccs3)c3ccc(C)cc32)cc1 | -33.1% | / | -4.1% | -36.8% | / | -34.8%[59 µM]
COc1cccc(NC(=O)C(OC(=O)CNC(=O)c2ccccc2)c2ccccc2)c1 (stereo not given) | -25.3% | / | / | / | / | /
CCN(C(=O)c1c(C)oc2ncnc(N3CCCCC3)c12)c1cc(C)ccc1C | -17.5% | / | 16.1% | 6.0%[57.1 µM] | / | -9.8%[59 µM]
CC1CCN(S(=O)(=O)c2cc(C(=O)NCc3ccc(N(C)C)cc3)n(C)c2)CC1 | 56.2µM* | / | -8.8%[57 µM] | 35.5µM* | / | 10µM*
O=C(CSc1ncnc2c1oc1ccccc12)NCc1ccco1 | -31.9% | 28.2µM* | 3.6% | 50.1µM* | ? | 14.1µM*
CC[C@H](C)[C@H](NC(=O)[C@H](Cc1ccc(O)cc1)NC(=O)[C@@H]1CCCN1C(=O)[C@H](CCCCN)NC(=O)[C@@H](N)CCCCN)C(=O)N[C@@H](CC(C)C)C(=O)O | / | -6.4% | / | / | / | /
COc1cc2c(cc1OC)-c1cc(Nc3ccc(N(C)C)cc3)nc(=O)n1CC2 | ? | 2.4% | -35.7% | ? | ? | 14.1µM*

High-throughput results from PubChem BioAssay.
